According to the supplement of paper PMC3842684:

The compounds below were run on P. falciparum NF54-pfs16-GFP early (I-III) stage gametocytes (assay: relative % inhibition of viable gametocyte number; higher = more gametocytocidal). Conditions: 0.5 µM; stage: early (I-III) gametocyte; incubation 72 h.
Procedure, shortened: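 Compound was tested in duplicate at 5 or 0.5 µM on magnet-isolated NF54 pfs16-GFP gametocytes, taken either early (I/IIa, day 2) or late (day 8) and plated at 10% parasitaemia, 0.1% haematocrit. Incubation ran 72 h at 37°C, 5% CO2, 5% O2, followed by overnight MitoTracker Red staining and confocal imaging. Relative inhibition, based on counts of elongated GFP objects with above-cut-off MitoTracker signal, was normalised to in-plate vehicle and positive-control wells.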
Compound CC(=O)NCCc1nc2ccccc2n1Cc1ccc(C(C)C)cc1 has a relative % inhibition of 8.03%.
CCOC(=O)c1cn(CC)c2cc(N3CCCCC3)c(F)cc2c1=O was tested, and the relative % inhibition was 22%.
In the case of COc1ccc(-c2nc3cc(Cc4ccc5[nH]c(-c6ccc(OC)cc6)nc5c4)ccc3[nH]2)cc1, the relative % inhibition is reported as 48.1%.
For CCN(CC)CCNc1ncnc2c1[nH]c1ccc(Br)cc12, the relative % inhibition was -15.3%.
O=C(NCC(c1ccsc1)N1CCCCCC1)c1ccc(C(F)(F)F)cc1 (stereo not drawn) was tested, and the relative % inhibition was -5.22%.
CN(C)CCNc1cc(-c2ccccc2)nc2ccccc12 showed a relative % inhibition of -7.32%.
With O=C1c2ccccc2-c2nnc(-c3ccc(Br)cc3)cc21 the relative % inhibition was 16.6%.
For Cc1ccc2c(C)nc(Nc3nc(C)cc(-c4ccccc4)n3)nc2c1, the relative % inhibition was 38%.
Work on CCOC(=O)c1c(NC(=O)c2ccccc2)sc2c(O)c(CN(CC)CC)ccc12 yielded a relative % inhibition of 28.6%.
For Cc1sc(NC(=O)c2ccccc2)c(C(c2cccs2)N2CCN(c3ccccc3)CC2)c1C (stereo not drawn), the relative % inhibition was 17.7%.
In the case of CCc1ccc(Nc2cc(C)nc3nc(C)nn23)cc1, the relative % inhibition is reported as -3.8%.
With CCOc1cc2c(cc1OCC)C(c1cc(Cl)c(O)c(OCC)c1)NCC2 (stereo not drawn) the relative % inhibition was 8.41%.
Work on O=C(NC1CCN(Cc2ccccc2)CC1)c1cc2nc(-c3ccc(Cl)s3)cc(C(F)(F)F)n2n1 yielded a relative % inhibition of 3.66%.
Compound CCCCNCC(O)(c1ccc(Cl)cc1)c1ccc(Cl)cc1 has a relative % inhibition of 10.1%.
Cc1cc(Nc2ccc3ccccc3c2)n2ncnc2n1 was tested, and the relative % inhibition was -10.4%.
Work on Cc1ccc(CSCc2ccc(C(=O)NC3CC3)o2)cc1 yielded a relative % inhibition of 1.49%.
In the case of FC(F)(F)c1ccc(Nc2nnnc3ccccc23)cc1, the relative % inhibition is reported as 7.13%.
For COc1ccc(C(=O)Nc2ccc(Cl)cc2C(=O)Nc2ccncc2)cc1, the relative % inhibition was -7.22%.
Compound CCCc1c(C)nc2ccc(Br)cc2c1O has a relative % inhibition of 4.64%.
CCCCCC(=O)N1c2ccccc2N=C2CC(c3ccc(OC)c(OC)c3)CC(O)=C2C1c1ccc(C(F)(F)F)cc1 (stereo not drawn) was tested, and the relative % inhibition was 50.6%.
Cc1ccc(F)cc1NC(=O)c1cc(Cl)ccc1Nc1ccccc1 gave a relative % inhibition of 23.8%.
Cc1ccc(Nc2nc(-c3ccccn3)cs2)cc1 showed a relative % inhibition of 69.6%.

Same assay, conditions: 5 µM; stage: early (I-III) gametocyte; incubation 72 h
For COc1cc(OC)c(N(C)C(=O)c2cc3c(s2)-c2ccccc2S(=O)(=O)C3)cc1Cl, the relative % inhibition was 93.9%.
With O=C(NCC1Cc2cccc(-c3ccncc3)c2O1)c1csc2c1CCCC2 (stereo not drawn) the relative % inhibition was 6.48%.
Work on COCCN(C(=O)Cc1cccs1)C(C(=O)NCc1ccc(OC)cc1)c1ccc(C(C)C)cc1 (stereo not drawn) yielded a relative % inhibition of 5.52%.
COc1ccc(CNC(=O)c2cc3c(=O)n4ccccc4nc3n(CCc3ccccc3)c2=N)cc1 gave a relative % inhibition of 56.6%.
Compound c1ccc(Cn2c(N=Nc3c(Nc4ccccc4)ccc4ccccc34)nc3ccccc32)cc1 has a relative % inhibition of 106%.
Compound Cc1c(C)n(CC(O)CNC2CCCCC2C)c2ccccc12 (stereo not drawn) has a relative % inhibition of 98.7%.
For CCN(CC)c1ccc(NC(=O)c2cccs2)cc1, the relative % inhibition was -23.9%.
COc1ccc(C(=O)C2CC2c2ccc(Cl)cc2)cc1 (stereo not drawn) was tested, and the relative % inhibition was 79.1%.
COc1ccc(C(=O)Nc2nonc2-c2ccc(OC)c(OC)c2)cc1Cl gave a relative % inhibition of 31.6%.
O=C(Nc1ccc(-c2nc3cc4ccccc4cc3[nH]2)cc1)c1cccc(Br)c1 was tested, and the relative % inhibition was 34.5%.
Work on COc1ccc(C(=O)C(CCC(CNC(C)(C)C)C(=O)c2ccc(OC)cc2)CNC(C)(C)C)cc1 (stereo not drawn) yielded a relative % inhibition of 94%.
With O=C(NCc1ccco1)C1CCN(S(=O)(=O)c2ccc(Cl)cc2)CC1 the relative % inhibition was 3.24%.
For CCOc1ccc(-c2nc(NC(=O)c3cccc(S(C)(=O)=O)c3)sc2C)cc1, the relative % inhibition was 15.4%.
In the case of Cc1ccc(C(=O)c2oc3ccc4c(C)cc(=O)oc4c3c2C)cc1, the relative % inhibition is reported as -0.0271%.
Work on O=C(NC(c1ccccc1)c1ccc2cccnc2c1O)c1ccccc1 (stereo not drawn) yielded a relative % inhibition of 95.3%.
CCOC(=O)c1cn(CC)c2cc(N(C)CCc3ccc(OC)c(OC)c3)c(F)cc2c1=O was tested, and the relative % inhibition was 51.6%.
Work on CCN(CC)CCNc1ncnc2c1[nH]c1ccc(Cl)cc12 yielded a relative % inhibition of 79.1%.
In the case of CC(=O)NCCc1nc2ccccc2n1Cc1ccc(C(C)C)cc1, the relative % inhibition is reported as 50.5%.
CCOC(=O)c1cn(CC)c2cc(N3CCCCC3)c(F)cc2c1=O was tested, and the relative % inhibition was 17%.
Work on COc1ccc(-c2nc3cc(Cc4ccc5[nH]c(-c6ccc(OC)cc6)nc5c4)ccc3[nH]2)cc1 yielded a relative % inhibition of 100%.
Compound CCN(CC)CCNc1ncnc2c1[nH]c1ccc(Br)cc12 has a relative % inhibition of 61.4%.
O=C(NCC(c1ccsc1)N1CCCCCC1)c1ccc(C(F)(F)F)cc1 (stereo not drawn) showed a relative % inhibition of 0.803%.
CN(C)CCNc1cc(-c2ccccc2)nc2ccccc12 showed a relative % inhibition of -20.1%.
Work on O=C1c2ccccc2-c2nnc(-c3ccc(Br)cc3)cc21 yielded a relative % inhibition of 10%.
Cc1ccc2c(C)nc(Nc3nc(C)cc(-c4ccccc4)n3)nc2c1 gave a relative % inhibition of 88.6%.
With CCOC(=O)c1c(NC(=O)c2ccccc2)sc2c(O)c(CN(CC)CC)ccc12 the relative % inhibition was 94.9%.
